Counter-ions that a name gives are not always drawn. Unmarked numbers belong to inactive results.
Assays:
Conditions in all cases: 20 µM
[1] = system: Salmonella enterica typhimurium; assay: growth AUC normalised to DMSO control (fraction of control); higher = less growth inhibition, active = hit call of the paper
Outline: (§1)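 Three biological replicates were carried out, with OD578 read hourly for 24 h. Before inoculation at a starting OD578 of 0.01, pathogens were passaged anaerobically twice; plates were pre-reduced mGAM containing 20 μM compound and 1% DMSO, sealed with breathable membranes, and the Haemophilus parainfluenzae medium carried added hemin and NAD. Area under each growth curve was calculated by the trapezoidal rule up to the exponential-to-stationary transition and normalised to DMSO controls on the same plate.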

[2] = system: Shigella flexneri; assay: as above
Outline: as §1

[3] = system: Vibrio cholerae; assay: as above
Outline: as §1

[4] = system: Yersinia pseudotuberculosis; assay: as above
Outline: as §1

[5] = system: P. vulgatus RND KO; assay: growth AUC normalised to DMSO control (median) (fraction of control); higher = less growth inhibition, active = hit call of the paper
Outline: (§2)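 Anaerobic growth was tracked hourly at OD578 for 24 h in 96-well plates of mGAM seeded at OD578 0.01 with each approved-drug library compound at 20 μM and 1% DMSO. Strains had first been passaged twice overnight without oxygen. Three biological replicates were run. The reported median is the area under the curve, calculated by the trapezoidal rule on curves truncated at entry into stationary phase and normalised to vehicle wells on the same plate.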

[6] = system: P. vulgatus WT; assay: as above
Outline: as §2

[7] = system: S. enterica typhimurium WT; assay: as above
Outline: as §2

[8] = system: S. enterica typhimurium tolC KO; assay: as above
Outline: as §2
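Throughout, for growth AUC normalised to DMSO control (median): active when median AUC fell below 0.1.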

Row | SMILES | growth AUC normalised to DMSO control [1] | growth AUC normalised to DMSO control [2] | growth AUC normalised to DMSO control [3] | growth AUC normalised to DMSO control [4] | growth AUC normalised to DMSO control [5] | growth AUC normalised to DMSO control [6] | growth AUC normalised to DMSO control [7] | growth AUC normalised to DMSO control [8]
1 | CO[C@H]1/C=C/O[C@@]2(C)Oc3c(C)c(O)c4c(O)c(c5c(nc6cc(C)ccn65)c4c3C2=O)NC(=O)/C(C)=C\C=C\[C@H](C)[C@H](O)[C@@H](C)[C@@H](O)[C@@H](C)[C@H](OC(C)=O)[C@@H]1C [Rifaximin] | 0.477 (active) | 0.56 (active) | 1.1 | 0.0303 (active) | 0.0137 (active) | 0.00787 (active) | 0.217 | 0.0409 (active)
2 | COC(=O)[C@@H]1[C@H]2C[C@H]3c4[nH]c5ccccc5c4CCN3C[C@@H]2CC[C@@H]1O [Yohimbine hydrochloride] | 0.984 | 0.958 | 0.969 | 1 | 0.984 | 1.01 | 1 | 1
3 | O=P(O)(O)C(Cl)(Cl)P(=O)(O)O [Clodronate disodium] | 0.986 | 0.993 | 0.964 | 0.991 | 1 | 1.01 | 0.997 | 0.986
